Measured values published in PubChem BioAssay (NCI).
Where “and” joins values, the source holds several entries; their conditions need not be identical. Identical values can stand only once. This is part of a sample that, as a whole, favours compounds with a hit. Of some 83,000 tested, about 20% had one in any assay.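 Activity criterion: percent growth below 10, measured after cells in 96-well plates were exposed to a single compound concentration for 48 hours.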 Calls of active or inactive are those of the source.

How the values were obtained:
Assay in all cases: NCI-60 one-dose screen, 48 h (100 = growth as untreated, 0 = no growth, -100 = all killed)
Settings in all cases: 10 µM unless noted
SR leukemia = system: SR leukemia
RPMI-8226 leukemia = system: RPMI-8226 leukemia
OVCAR-8 ovarian = system: OVCAR-8 ovarian
OVCAR-5 ovarian = system: OVCAR-5 ovarian
OVCAR-4 ovarian = system: OVCAR-4 ovarian
SK-OV-3 ovarian = system: SK-OV-3 ovarian
OVCAR-3 ovarian = system: OVCAR-3 ovarian
HS 578T breast = system: HS 578T breast
NCI/ADR-RES ovarian = system: NCI/ADR-RES ovarian
T-47D breast = system: T-47D breast
BT-549 breast = system: BT-549 breast
MDA-MB-435 melanoma = system: MDA-MB-435 melanoma
SW-620 colon = system: SW-620 colon
MCF7 breast = system: MCF7 breast
HCT-116 colon = system: HCT-116 colon
HCC-2998 colon = system: HCC-2998 colon
KM12 colon = system: KM12 colon
IGROV1 ovarian = system: IGROV1 ovarian

Row | SMILES | growth (SR leukemia) | growth (RPMI-8226 leukemia) | growth (OVCAR-8 ovarian) | growth (OVCAR-5 ovarian) | growth (OVCAR-4 ovarian) | growth (SK-OV-3 ovarian) | growth (OVCAR-3 ovarian) | growth (HS 578T breast) | growth (NCI/ADR-RES ovarian) | growth (T-47D breast) | growth (BT-549 breast) | growth (MDA-MB-435 melanoma) | growth (SW-620 colon) | growth (MCF7 breast) | growth (HCT-116 colon) | growth (HCC-2998 colon) | growth (KM12 colon) | growth (IGROV1 ovarian)
1 | CN(C)c1ccc(/C=C\C(=O)c2ccccc2)cc1 | 3.11% (active) and 59.4% (inactive) and 24.9% (inactive) | 72.7% (inactive) and 76.8% (inactive) and 69.6% (inactive) | 102% (inactive) and 93.9% (inactive) and 92.6% (inactive) | 106% (inactive) and 110% (inactive) and 99% (inactive) | 105% (inactive) and 109% (inactive) and 104% (inactive) | 92.3% (inactive) and 104% (inactive) | 81.4% (inactive) and 76.2% (inactive) and 78.5% (inactive) | 104% (inactive) and 99.6% (inactive) and 103% (inactive) | 88.2% (inactive) and 85.5% (inactive) and 93.1% (inactive) | 85.2% (inactive) and 89.3% (inactive) | 76.5% (inactive) and 77.6% (inactive) and 73.7% (inactive) | 85.3% (inactive) and 38% (inactive) and 25.1% (inactive) | 64.2% (inactive) and 61.3% (inactive) and 66.4% (inactive) | 50.2% (inactive) and 39.2% (inactive) and 45% (inactive) | 75.9% (inactive) and 94.2% (inactive) and 59.2% (inactive) | 97.1% (inactive) and 88.3% (inactive) and 100% (inactive) | 51.5% (inactive) and 50.1% (inactive) and 57.5% (inactive) | –
2 | Nc1ccc2c(O)cc(S(=O)(=O)O)cc2c1 | 86.3% (inactive) | 85% (inactive) | 105% (inactive) and 97.8% (inactive) | 103% (inactive) | 93.5% (inactive) | 96.1% (inactive) and 96.6% (inactive) | 126% (inactive) and 105% (inactive) | 96.3% (inactive) | 105% (inactive) | 85.5% (inactive) and 101% (inactive) | 94.9% (inactive) and 119% (inactive) | – | 94.3% (inactive) and 95.3% (inactive) | 95% (inactive) and 96.6% (inactive) | – | 88.6% (inactive) and 107% (inactive) | 120% (inactive) and 103% (inactive) | 130% (inactive) and 86.1% (inactive)
3 | Fc1ccc([I+]c2ccc(F)cc2)cc1 | 38.6% (inactive) | 41.7% (inactive) | 46.1% (inactive) | 92.9% (inactive) | 52.1% (inactive) | 68.4% (inactive) | 64.9% (inactive) | 86.2% (inactive) | 98.8% (inactive) | – | 67% (inactive) | 75% (inactive) | 55.9% (inactive) | 48.2% (inactive) | 32.9% (inactive) | 71.7% (inactive) | 54.5% (inactive) | 62.4% (inactive)
4 | O=c1n(CC2CO2)c(=O)n(CC2CO2)c(=O)n1CC1CO1 (configuration not stated) | 17.8% (inactive) | 84.6% (inactive) | 64.4% (inactive) | 108% (inactive) | 100% (inactive) | 68.6% (inactive) | 79.2% (inactive) | 104% (inactive) | 72.2% (inactive) | 53.5% (inactive) | 77.1% (inactive) | – | 75.5% (inactive) | 42.5% (inactive) | 73.9% (inactive) | 94.8% (inactive) | 90.3% (inactive) | –
5 | CC1=C/C(O)CC(=O)Cc2nc(co2)C(=O)N2CCC=C2C(=O)OC(C(C)C)C(C)/C=C\C(=O)NC/C=C\1 (configuration not stated) | 17.9% (inactive) | 60.7% (inactive) | 74% (inactive) | 94.8% (inactive) | 78.5% (inactive) | 119% (inactive) | 85% (inactive) | 63.4% (inactive) | 109% (inactive) | 89.4% (inactive) | – | 81.2% (inactive) | 59.9% (inactive) | 71.8% (inactive) | 34.3% (inactive) | 118% (inactive) | 95.1% (inactive) | 3.64% (active)
6 | CCCCCCCCCCCCCCCc1ccc(N)c(OC2OC(CO)C(O)C(O)C2O)c1 (configuration not stated) | 40.2% (inactive) | 28.7% (inactive) | 87.1% (inactive) | 65.8% (inactive) | 85.2% (inactive) | 149% (inactive) | 93.6% (inactive) | 103% (inactive) | 73% (inactive) | 104% (inactive) | 54.8% (inactive) | 99.6% (inactive) | 98.2% (inactive) | 93.7% (inactive) | 87.7% (inactive) | 9.53% (active) | 100% (inactive) | –
7 | CC[C@H](CC[C@@H](C)[C@H]1CC[C@H]2[C@@H]3CC=C4C[C@@H](O)CC[C@]4(C)[C@H]3CC[C@]12C)C(C)C | 109% (inactive) and 101% (inactive) | 114% (inactive) | 98.9% (inactive) and 105% (inactive) | 45.2% (inactive) and 103% (inactive) | 97.6% (inactive) and 114% (inactive) | 94.8% (inactive) and 104% (inactive) | 112% (inactive) and 108% (inactive) | 96.5% (inactive) and 103% (inactive) | -46.1% (active) and 101% (inactive) | 97.2% (inactive) and 105% (inactive) | 100% (inactive) | 97.4% (inactive) and 99.4% (inactive) | 110% (inactive) and 104% (inactive) | 107% (inactive) and 89.8% (inactive) | 94.6% (inactive) and 105% (inactive) | 108% (inactive) | 106% (inactive) and 98.6% (inactive) | –
